# This is one part of a sample in which the strongest signals are shown more often than they occur.
# B1: Epa1-NP-mutant-Y228A (Candida glabrata), Q6VBJ0 (protein)
# chain: MILNPALFLNKCVCIYTTLILLLLTNGGYATSSNDISLASKDPTTFPLGCSPDITTPKKGLSMELYSYDFRKKGSYPCWDAAYLDPNYPRTGYKSHRLLAKVDGVTGNINFYYHATKGCTPQLGHLPASYNYPKPLTMTNFTMLLYGYFRPKVTGFHTFTISADDLLFVNFGAGNAFDCCRRDSSADHFGNYQAYAIWGSKTAKDELTVHLDAGVYYPIRLFYNNREADGALSFTFKTESNENTVSDFSEYFFSLDDTEEGCPGLISYDSSCASVKTSKIIGIDYHTETPNENLVPITKTIYHLGIPCTGTTTTPLCGSGFYDPLANKCVTINTSSTSSVTKTTSHTTSKEVSFHSSISSQKTLIPKSIPSPYGPIKSQSIPTEMETSSEISSSEYAFSDVISTPSHSPYTKKHSSLNSSSYTSTVIHSLTSYSISQGIFSTSLSEQNITSKSSTDKFSTATSMSNNITQSSIIISQFSTNNENYTTTSMHTSSDKISTETLNNSISTTTSILFSNSSTILKNNTTIISSDKDTHYHPVNPTIVCSTNKTEIICASITQPSISNSNNHWSSSVLKFNSTTVRSTLPSSAGSNETSINVPFSSSTESNTSTSSTSTSNSKMVRSTLPSSAGSNETSISVPFSSSTESNTSTSSTSTSNSKMVRSTLPSSAGSNETSINVPFSSSTESNTSTSSTSTSNSKTVRSTPFSSAGIIMTSLSQRNNKSASSYASSNSKCYNTADSCRKVHSTPSYLLTSSYTSEGVDYDCSLVSTKLKINDTNCVNNKHTTKSCLKTSVTTTIPTLEIKTARKSSSNTIGLHSYPTSSPNKSISSAPIIGYISSFKTIKTASPSYQTSDLTTITTITSLNNPGSTAVENTHESNDKSRKTSSNDISSKHSVIKETKDAVESSNKSHQTNTLKCSSIIIASSSHNSYESLGGTTLTLTLSKVYSPQNNDTLPFLEISEVNPSRTVLPESSKMMQYLTSTEERNKTARNTIATNIVSISTFHFEGEGNAIRMGYTQLLLMLIGIIVMNIGT
# Assays:
# Assay in all cases: glycan array binding signal (z-score within array); higher = stronger binding
# Settings in all cases: glycan notation: IUPAC condensed, linker removed; mutation: Y228A
# [1] = target: Fuc(a1-2)Gal(b1-3)GlcNAc(b1-3)[Gal(b1-4)GlcNAc(b1-6)]Gal(b1-4)Glc
# Outline: (§1)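 The binding signal is a Z-score computed within each array. Data were drawn from 3228 arrays in the Consortium for Functional Glycomics database, restricted to those with a known protein sequence. Scores were averaged over arrays of the same protein sequence at different concentrations or buffers, and over linkers, and negative values can be taken as non-binding.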
# [2] = target: Fuc(a1-2)Gal(b1-3)[Fuc(a1-4)]GlcNAc(b1-2)Man(a1-3)[Fuc(a1-2)Gal(b1-3)[Fuc(a1-4)]GlcNAc(b1-2)Man(a1-6)]Man(b1-4)GlcNAc(b1-4)[Fuc(a1-6)]GlcNAc(b1-4)[Fuc(a1-6)]GlcNAc
# Outline: as §1
# [3] = target: Fuc(a1-2)Gal(b1-4)GlcNAc(b1-2)Man(a1-3)[Fuc(a1-2)Gal(b1-4)GlcNAc(b1-2)Man(a1-6)]Man(b1-4)GlcNAc(b1-4)GlcNAc
# Outline: as §1
# [4] = target: Fuc(a1-2)Gal(b1-4)GlcNAc6S
# Outline: as §1
# [5] = target: Fuc(a1-2)Gal(b1-4)[Fuc(a1-3)]GlcNAc(b1-3)GalNAc
# Outline: as §1
# [6] = target: Fuc(a1-2)Gal6S(b1-4)Glc6S
# Outline: as §1
# [7] = target: Fuc(a1-2)[Gal(a1-3)]Gal(b1-4)[Fuc(a1-3)]Glc
# Outline: as §1
# [8] = target: Fuc(a1-2)[GalNAc(a1-3)]Gal(b1-3)GalNAc(a1-3)[Fuc(a1-2)]Gal(b1-4)GlcNAc
# Outline: as §1
# [9] = target: Fuc(a1-2)[GalNAc(a1-3)]Gal(b1-3)GlcNAc(b1-3)GalNAc
# Outline: as §1
# [10] = target: Fuc(a1-2)[GalNAc(a1-3)]Gal(b1-4)GlcNAc(b1-3)[Fuc(a1-2)[GalNAc(a1-3)]Gal(b1-4)GlcNAc(b1-6)]GalNAc
# Outline: as §1
# [11] = target: Fuc(a1-3)[Gal(b1-4)]GlcNAc(b1-6)GalNAc
# Outline: as §1
# [12] = target: Fuc(a1-3)[Gal(b1-4)]GlcNAc(b1-6)[Gal(b1-3)GlcNAc(b1-3)]Gal(b1-4)Glc
# Outline: as §1
# Gal(a1-2)Gal = target: Gal(a1-2)Gal
# Outline: as §1
# [13] = target: Gal(a1-3)Gal(b1-4)GlcNAc(b1-2)Man(a1-3)[Gal(a1-3)Gal(b1-4)GlcNAc(b1-2)Man(a1-6)]Man(b1-4)GlcNAc(b1-4)GlcNAc
# Outline: as §1
# Gal(a1-3)GalNAc = target: Gal(a1-3)GalNAc
# Outline: as §1
# [14] = target: Gal(a1-4)Gal(b1-4)GlcNAc(b1-2)Man(a1-3)[Gal(a1-4)Gal(b1-4)GlcNAc(b1-2)Man(a1-6)]Man(b1-4)GlcNAc(b1-4)GlcNAc
# Outline: as §1
# Gal(b1-3)Gal = target: Gal(b1-3)Gal
# Outline: as §1
# Gal(b1-3)Gal(b1-4)GlcNAc = target: Gal(b1-3)Gal(b1-4)GlcNAc
# Outline: as §1
# [15] = target: Gal(b1-3)GalNAc(a1-3)[Fuc(a1-2)]Gal(b1-4)Glc
# Outline: as §1
# [16] = target: Gal(b1-3)GlcNAc(a1-3)Gal(b1-4)GlcNAc
# Outline: as §1
# Gal(b1-3)GlcNAc(b1-2)Man = target: Gal(b1-3)GlcNAc(b1-2)Man
# Outline: as §1
# [17] = target: Gal(b1-3)GlcNAc(b1-2)Man(a1-3)[Gal(b1-3)GlcNAc(b1-2)Man(a1-6)]Man(b1-4)GlcNAc(b1-4)[Fuc(a1-6)]GlcNAc
# Outline: as §1
# [18] = target: Gal(b1-3)GlcNAc(b1-2)Man(a1-3)[GlcNAc(b1-4)][Gal(b1-3)GlcNAc(b1-2)Man(a1-6)]Man(b1-4)GlcNAc(b1-4)GlcNAc
# Outline: as §1
# [19] = target: Gal(b1-3)GlcNAc(b1-3)Gal(b1-4)GlcNAc(b1-6)[Gal(b1-3)GlcNAc(b1-3)]Gal(b1-4)Glc
# Outline: as §1
# [20] = target: Gal(b1-3)GlcNAc(b1-6)Gal(b1-4)GlcNAc
# Outline: as §1
# [21] = target: Gal(b1-3)GlcNAc(b1-6)GalNAc
# Outline: as §1
# Gal(b1-3)GlcNAc6S = target: Gal(b1-3)GlcNAc6S
# Outline: as §1
binder,measurement,setting,value
B1,glycan array binding signal (z-score),[1],-0.261
same,glycan array binding signal (z-score),[2],-0.098
same,glycan array binding signal (z-score),[3],-0.023
same,glycan array binding signal (z-score),[4],-0.027
same,glycan array binding signal (z-score),[5],-0.103
same,glycan array binding signal (z-score),[6],-0.325
same,glycan array binding signal (z-score),[7],-0.203
same,glycan array binding signal (z-score),[8],-0.281
same,glycan array binding signal (z-score),[9],0.018
same,glycan array binding signal (z-score),[10],-0.156
same,glycan array binding signal (z-score),[11],-0.289
same,glycan array binding signal (z-score),[12],-0.025
same,glycan array binding signal (z-score),Gal(a1-2)Gal,-0.233
same,glycan array binding signal (z-score),[13],-0.232
same,glycan array binding signal (z-score),Gal(a1-3)GalNAc,-0.151
same,glycan array binding signal (z-score),[14],0.054
same,glycan array binding signal (z-score),Gal(b1-3)Gal,11.6
same,glycan array binding signal (z-score),Gal(b1-3)Gal(b1-4)GlcNAc,10.2
same,glycan array binding signal (z-score),[15],0.088
same,glycan array binding signal (z-score),[16],-0.17
same,glycan array binding signal (z-score),Gal(b1-3)GlcNAc(b1-2)Man,3.19
same,glycan array binding signal (z-score),[17],2.29
same,glycan array binding signal (z-score),[18],2.24
same,glycan array binding signal (z-score),[19],2.26
same,glycan array binding signal (z-score),[20],2.32
same,glycan array binding signal (z-score),[21],-0.142
same,glycan array binding signal (z-score),Gal(b1-3)GlcNAc6S,7.1
